Tau fluor cs – counter-screen for tau fibril formation inhibitors | tau K18 P301L Alexa594 fluorescence, heparin fibrillization | Potency, µM (top dose mostly 57.7 µM) | 280,000 compounds, 0.93% hits | AID 1463; note: nearly all actives have a fitted effect of over 55% in size
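Human tau K18 P301L (15 uM unlabeled, 0.24 uM Alexa 594-labeled) in 100 mM sodium acetate pH 7 with 20 uM heparin, 6 hr at 37 C. ThT 30 uM added, 1 hr ambient; Alexa 594 FP and total fluorescence read at 555/632 nm.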
Tau fibril FP – inhibitors of human tau fibril formation; P10636; K18 P301L tau heparin fibrillization, Alexa594 FP, 6 h; Potency, µM (top dose mostly 57.7 µM), hits mostly inhibitors; 280,000 compounds, 0.39% hits; note: nearly all actives have a fitted effect of over 55% in size
Target sequence (P10636 561-689 P618L limits assumed): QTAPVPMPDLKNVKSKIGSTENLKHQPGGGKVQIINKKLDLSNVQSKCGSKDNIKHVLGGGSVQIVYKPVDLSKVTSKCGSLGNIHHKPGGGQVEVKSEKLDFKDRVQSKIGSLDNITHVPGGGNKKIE
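K18 P301L tau (15 uM unlabeled/0.24 uM Alexa 594-labeled, final) + compound + heparin 20 uM final; 100 mM NaOAc pH 7; 6 hr 37 C; ThT 30 uM final added, 1 hr RT; FP ex 555/em 632 nm.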
Tau ThT inhib – inhibitors of human tau fibril formation, thioflavin T binding | Potency, µM (highest dose often 57.4 µM), most hits filed as inhibitors | P10636 | recombinant tau K18 P301L (four-repeat tau fragment), heparin-induced fibrillization, ThT fluorescence | 270,000 compounds, 2.1% hits; note: nearly all actives have a fitted effect of over 55% in size
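Aggregation was driven by heparin (20 uM final) acting on recombinant tau […] bearing P301L in 100 mM sodium acetate pH 7; fibrils were detected with Thioflavin T.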
KDM4E inh – blocks human JMJD2E demethylase activity | B2RXH2 | JMJD2E catalytic domain, FDH-coupled NADH fluorescence (FDH is formaldehyde dehydrogenase) | 230,000 compounds, 1.6% hits | Potency, µM (series often up to 57.1 µM), usual class: inhibitors; active = well fitted inhibition curve with a large enough effect, not every such curve was filed as active; inconclusive = small, poorly fitted or top-dose-only effect, or another doubt; inactive = no such curve, though single readings can be large or run the other way; note: nearly all actives have a fitted effect of over 50% in size
Target sequence (B2RXH2 1-337 limits assumed): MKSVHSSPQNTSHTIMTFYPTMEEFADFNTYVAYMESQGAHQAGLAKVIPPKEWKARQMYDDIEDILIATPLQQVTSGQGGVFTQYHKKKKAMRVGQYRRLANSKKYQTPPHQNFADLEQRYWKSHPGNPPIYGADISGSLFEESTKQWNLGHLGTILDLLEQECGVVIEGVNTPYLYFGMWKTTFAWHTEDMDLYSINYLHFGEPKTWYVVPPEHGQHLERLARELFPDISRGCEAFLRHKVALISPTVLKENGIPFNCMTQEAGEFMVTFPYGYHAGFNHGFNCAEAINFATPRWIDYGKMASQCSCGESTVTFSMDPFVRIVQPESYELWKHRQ
TR SRC2 fluor cs – counter-screen for TRb-SRC2 inhibitors: fluorescence interference; 280,000 compounds, 0.29% hits; TRb/SRC2 Texas Red total fluorescence interference; Potency, µM (top dose mostly 106 µM); active = well fitted curve in either direction with a large enough effect; inconclusive = small, poorly fitted or top-dose-only effect
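Human TRb ligand-binding domain at 0.6 uM with 20 nM Texas Red SRC2 peptide in Tris buffer containing 1 uM T3 and 5% DMSO, incubated with compound 5 h at ambient temperature. Total fluorescence (555/632 nm) calculated as parallel + 2 × perpendicular.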
TRb-SRC2 inh – inhibitors of human thyroid hormone receptor beta-SRC2 interaction. 280,000 compounds, 0.065% hits. Potency, µM (doses to about 106 µM), hits mostly inhibitors. AID 1469. TRbeta-SRC2 peptide binding, fluorescence polarization; receptor liganded with 1 µM T3; note: nearly all actives have a fitted effect of over 50% in size
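Quantitative HTS by FP: 0.6 uM TRb LBD, 20 nM labeled SRC2 20-mer, 1 uM T3, 5% DMSO; 5 hr ambient incubation; % activity per concentration and potencies from concentration series.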
Numbers stand for hits; 0 = inactive; ? = inconclusive; - = not tested or not shown; ! = repeats disagree; [ ] = another dose, or the depositor's remark. Hits are enriched below; roughly 3.5% of the tested compounds scored in any of these assays. Unless noted, calls come from the whole dose curve; as a rule, active = well fitted curve in the direction sought with a large enough effect; inconclusive = small, poorly fitted or top-dose-only effect, or another doubt; inactive = no such curve, though single readings can be large; an effect the other way counts as inactive or inconclusive.

SMILES | Tau fluor cs | Tau fibril FP | Tau ThT inhib | KDM4E inh | TR SRC2 fluor cs | TRb-SRC2 inh
Cc1cccc(NC(=O)c2ccc(NCCc3ccccc3)c([N+](=O)[O-])c2)c1 | 0 | 0 | 0 | 0 | 0 | 0
COC(=O)N/N=C/c1cc(N=Nc2ccccc2Cl)ccc1O | ? | 0 | 1.6µM | 0 | 40µM[quencher] | ?
O=C(Nc1ccccc1NC(=O)c1csnn1)c1csnn1 | 0 | 0 | 0 | 0 | 0 | 0
CCCS(=O)(=O)N1CCCC(C(=O)NCCOC)C1 (configuration not stated) | 0 | 0 | 0 | - | 0 | 0
COc1ccc2ccccc2c1C1CC(=O)N2CN(C3CCCCC3)CSC2=C1C#N (configuration not stated) | 0 | ? | 28µM | 0 | 0 | 0
O=C(N/N=C\c1ccc(O)c([N+](=O)[O-])c1)C1COc2ccccc2O1 (configuration not stated) | 0 | ? | 10µM | 0 | 0 | 0
COCCSc1ccccc1C(=O)Nc1nccs1 | 0 | 0 | 0 | 0 | 0 | 0
Cc1ccc2c(C)ccc(O)c2n1 | 0 | 0 | 0 | 0 | 0 | 0
COc1cc(/C=N/NC(=O)C2COc3ccccc3O2)ccc1O (configuration not stated) | 0 | 0 | ? | 0 | 0 | 0
Cc1ccc(S(=O)(=O)Cn2nnnc2C(CC(C)C)N2CCN(C(=O)c3ccco3)CC2)cc1 (configuration not stated) | 0 | 0 | ? | 0 | 0 | 0
CC(C)C(C(=O)OCC(=O)c1cccc([N+](=O)[O-])c1)N1C(=O)[C@@H]2[C@H]3CC[C@H](C3)[C@@H]2C1=O (some centres not stated) | 0 | 0 | 0 | 0 | 0 | 0
CN(c1ccccc1)c1ccc(/C=C(\C#N)c2nnc3n2CCCCC3)cc1[N+](=O)[O-] | ? | 0 | 14µM | 0 | 0 | ?
O=C1NC(=S)N/C1=C\C=C\c1ccccc1 | 0 | 0 | - | 0 | 0 | 0
CCC(C(=O)O)N1C(=O)/C(=C/c2cccn2C)SC1=S (configuration not stated) | 0 | 0 | 13µM | 0 | 0 | 0
CCOC(=O)NN1C(=O)c2ccccc2NC1c1ccc(N(C)C)cc1 (configuration not stated) | 0 | 0 | 0 | ? | 112µM[quencher] | 0
CCN1CCC(C(=O)NC2CCCC2)(N(Cc2cccs2)C(=O)Cn2nnc3ccccc32)CC1 | 0 | 0 | 0 | 0 | 0 | 0
O=C(NCC(c1cccnc1)N1CCc2ccccc2C1)C(=O)Nc1ccc(Cl)cc1 (configuration not stated) | 0 | 0 | ? | - | 0 | 0
CCOc1ccc(C(=O)Nc2cccc(C(=O)OCc3cc(=O)n4cc(C)sc4n3)c2)cc1 | 0 | 0 | ? | - | 0 | 0
CCOC(=O)c1sc(NC(=O)Nc2ccc(Cl)cc2)cc1C | 3.16µM[quencher] | ? | 0 | 0 | 0 | 0
CCCCC1=CC2=C(c3ccco3)C(=O)C(C)(OC(=O)c3ccc(OC)cc3)C(=O)C2=CN1Cc1ccco1 (configuration not stated) | 0[11.6 µM] | 0[11.6 µM] | 8.9µM! | 13µM! | ? | 0[11.2 µM]
Cc1[nH]c2ccccc2c1C(=O)COC(=O)c1c(-c2ccccc2Cl)noc1C | ? | ? | 0 | ? | 0 | 0
CC(=O)c1cccc(NC(=O)/C=C/c2ccc([N+](=O)[O-])s2)c1 | ? | ? | 4µM | 0 | 0 | 0
CCc1ccc(-c2cc(C)no2)cc1S(=O)(=O)Nc1cc(OC)c(OC)c(OC)c1 | ? | 0 | 0 | - | 0 | 0
CCOC(=O)c1ccc(N(CC(=O)NC2CCCC2)C(=O)CNC(=O)c2ccco2)cc1 | 0 | 0 | 0 | 0 | 0 | 0
C/C(=N\NC(=O)c1ccc(Br)cc1)C1C(=O)c2ccccc2C1=O | ? | ? | 4µM | ? | 0 | 0
SMILES | Tau fluor cs | Tau fibril FP | Tau ThT inhib | KDM4E inh | TR SRC2 fluor cs | TRb-SRC2 inh
COC(=O)C1=C(C(=O)OC)SC2(S1)C(C(=O)OC)=C(C(=O)OC)SC1=C2c2cc(C)cc(C)c2NC1(C)C | ? | ? | 14µM | 0 | 0 | 0
COc1cccc(/C=N/NC(=O)c2cc(-c3cccn3C)n[nH]2)c1O | 0 | 0 | ? | 16µM | 0 | 0
COc1ccc(/C=C2\N=C(SC)SC2=O)cc1OC | 0 | 0 | ? | 0 | 0 | 0
S=c1nc(-c2ccccc2Br)[nH][nH]1 | 0 | ? | 0 | 14.1µM | 0 | 0
Cc1cc(=O)oc2cc(Oc3ccc([N+](=O)[O-])cc3[N+](=O)[O-])ccc12 | 13µM[quencher] | 0 | ? | ? | ? | 0
CCOC(=O)CSc1nc2sc3c(c2c(=O)n1Cc1ccccc1)CCC(C(C)(C)C)C3 (configuration not stated) | 0 | 0 | 0 | - | 0 | 0
O=C(Nc1ccc2oc(-c3ccccc3)nc2c1)c1cccnc1 | 0 | 0 | 0 | 0 | 0 | 0
Cn1c(N/N=C/c2ccccc2)nc2sc3c(c2c1=O)CCC3 | 18µM[quencher] | 0 | ? | ? | 0 | 0
CC(=O)N1CCC(=NNc2ccc(S(N)(=O)=O)cc2[N+](=O)[O-])CC1 | 0 | 0 | ? | 0 | 0 | 0
O=C(CN1CCCc2ccccc21)N/N=C/c1ccc(O)cc1O | ? | 0 | ? | 25µM | 0 | 0
Cc1cc(C)n2[nH]c(=O)c(N=Nc3ccc(S(N)(=O)=O)cc3)c2n1 | 0 | 0 | ? | ? | 0 | 0
CC(C)CCNC(=O)CN(CC1CCCO1)C(=O)CCC(=O)Nc1ccccn1 (configuration not stated) | 0 | 0 | 0 | 0 | 0 | 0
Cc1c(Nc2cc(Cl)c3nonc3c2[N+](=O)[O-])c(=O)n(-c2ccccc2)n1C | 10µM[quencher] | ? | 3.98µM | 0 | 0 | 0
CC1CCN(C(=O)Cn2cc(SCC(=O)NCc3ccccc3)c3ccccc32)CC1 | 0 | 0 | 0 | - | 0 | 0
O=C(Nc1ccc2nsnc2c1)C1CC1 | 0 | 0 | 0 | 0 | 0 | 0
COc1cccc(NC(=S)N(CCc2c(C)[nH]c3ccccc23)Cc2cccs2)c1 | 8.91µM[quencher] | 0 | 0 | 0 | 0 | 0
Cc1ccc(/C=C2\Sc3ccccc3C2=O)s1 | 0 | 0 | 3.16µM | 0 | 0 | 0
O=C(Cc1cccs1)N1CCN=C1SCc1ccc(Br)cc1 | ? | 0 | ? | 0 | 0 | 0
CC(=O)Nc1c([N+](=O)[O-])cc2[nH]c(=O)[nH]c2c1[N+](=O)[O-] | 0 | 0 | ? | 25µM | 0 | 0
COC(=O)/C=C1\SC(N2CCOCC2)=C(c2ccc(OC)cc2)C1=O | 0 | ? | 28µM | 0 | 0 | 0
O=C(NCC1CCCO1)c1cc(-c2ccc(Cl)cc2Cl)on1 (configuration not stated) | 0 | 0 | 0 | 0 | 0 | 0
O=C(Oc1ccc(F)cc1C(=O)/C=C/c1cccs1)c1cccc([N+](=O)[O-])c1 | ? | 0 | 14µM | 0 | 0 | 0
N[C@H](C(=O)O)c1ccc(O)c(C(=O)O)c1 | 0 | 0 | 0 | ? | 0 | 0
CCOC(=O)c1ccc(NC(=O)CSc2nc(C)c(Cc3ccccc3)c(=O)[nH]2)cc1 | 0 | 0 | ? | - | ? | 0
COc1ccc(OC)c(NC2=C(c3ccccc3)C(=O)c3ccccc32)c1 | ? | 0 | 14µM | - | 0 | 0
Cc1cc(OC(C)C)nc(-c2ccccc2O)n1 | 0 | ? | ? | 0 | 0 | 0
COc1ccc(CCNC(=O)c2csc3c2CCCCC3)c(OC)c1 | 0 | 0 | 0 | - | 20µM[quencher] | 0

Compound activity as filed in PubChem.
